From PubChem
Shown are actives, neighbours in structure and some others; about 2% of the full set was active somewhere.
Yp Topo-I inh: blocks Yersinia pestis topoisomerase I activity | AID 504884 | activity, % at 10 µM | 360,000 tested, 0.064% active | Y. pestis Topo-I cleavage product accumulation, plate reader; in the data active = activity above about 50%, passing the limit was not always enough; inconclusive = no clear call, values can overlap the other calls
CCHFV vOTU inh: CCHFV vOTU protease inhibition; Pep-AMC fluorescence; inhibition, % at 11.5 µM; 370,000 tested, 0.55% active; in the data active = inhibition above about 30%
PrPC surface inh: reduces human prion protein on the cell surface. 370,000 tested, 0.43% active. AID 720596. inhibition, % at 13.8 µM. P04156. cell surface PrPC, TR-FRET read-out; in the data active = inhibition above about 24%
PfHsp40 yeast: compounds rescuing yeast from Plasmodium falciparum HSP40 toxicity. S. cerevisiae expressing PfHsp40, growth rescue, ATP luminescence. growth rescue, % at 12.5 µM. 340,000 tested, 0.68% active. AID 504582; in the data active = growth rescue above about 28%, passing the limit was not always enough; inconclusive = no clear call, values can overlap the other calls;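 note: yeast W303a lacking pdr1 and pdr3 grown in galactose medium; growth measured after three days at 30 °C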
BJeLR viability: kills HRASV12-expressing BJeLR cells. 300,000 tested, 0.17% active. BJeLR (HRASV12) viability, CellTiter-Glo ATP luminescence, 48 h. inhibition, % (test concentration not listed); in the data active = inhibition above about 50%; inconclusive = no clear call, values can overlap the other calls
PrP 5UTR inh: suppresses PrP 5' UTR mRNA reporter expression. cell-based PrP 5' UTR mRNA reporter, plate reader. inhibition, % (concentration not given with the values). 340,000 tested, 0.35% active; in the data active = inhibition above about 52%
PrP 5UTR single: prion 5' UTR mRNA inhibition, cherry-pick retest; inhibition, % at 2.5 µM; 1,100 tested, 48% active; cell-based prion protein 5' UTR reporter, plate reader; AID 504592; shares compounds with PrP 5UTR inh; in the data active = inhibition above about 54%; inconclusive = no clear call, values can overlap the other calls
Hits are given with their value; - = inactive; ? = inconclusive; . = no result given.

SMILES | Yp Topo-I inh | CCHFV vOTU inh | PrPC surface inh | PfHsp40 yeast | BJeLR viability | PrP 5UTR inh | PrP 5UTR single
Cn1cccc1/C=C(/C#N)c1ccc(F)cc1 | - | - | - | - | - | 80.0 | -
C(=N\N(Cc1ccccc1)c1ccccc1)/c1cccnc1 | - | - | - | - | - | - | .
CCOC(=O)NC(=O)CSc1ccccn1 | - | - | - | - | - | - | .
COc1ccc(NC(=O)N(CCc2c(C)[nH]c3ccccc23)Cc2cccs2)cc1OC | . | - | - | . | . | . | .
c1ccc(-c2nnsc2-c2ccccc2)cc1 | - | - | - | - | - | - | .
COc1ccc(C(=O)N/C(=C\c2ccc3c(c2)OCO3)C(=O)N2CCOCC2)cc1 | - | - | - | - | - | 76.6 | ?
COC(C(=O)C(O)C(C)O)C1Cc2cc3cc(OC4CC(OC5CC(O)C(O)C(C)O5)C(O)C(C)O4)c(C)c(O)c3c(O)c2C(=O)C1OC1CC(OC2CC(OC3CC(O)C(OC)C(C)O3)C(O)C(C)O2)C(O)C(C)O1 (stereo not drawn) | - | - | - | - | . | 70 | 71
COC(=O)C1=C(C)N(C)C(=NCc2ccccc2)NC1c1ccc(F)cc1 (stereo not drawn) | . | - | - | . | . | . | .
CC[C@@H](C)[C@H](C(CC(=O)N1CCCC1[C@@H](OC)[C@H](C)C(=O)N[C@H](Cc1ccccc1)c1nccs1)OC)N(C)C(=O)[C@H](NC(=O)[C@@H](C(C)C)N(C)C)C(C)C (stereo partly drawn) | - | - | - | - | . | 56 | 92
CCC1CCc2sc(C(=O)Nc3cc(S(=O)(=O)N4CCOCC4)ccc3OC)cc2C1 (stereo not drawn) | . | . | - | . | . | . | .
Cc1ccc(Cn2nnc(C(=O)Nc3cc(C)ccc3C)c2N)cc1 | - | - | - | - | - | - | .
O=C(NC1CCCCC1)c1csnn1 | - | - | - | - | . | 84 | -
O=c1oc2ccccc2c2c1cnc1ccccc12 | - | - | - | - | . | 64 | -
CC(C)C[C@H](NC(=O)[C@@H]1CCCN1C(=O)[C@@H](N)Cc1ccc(O)cc1)C(=O)NCC(N)=O | - | - | - | - | - | 84 | -
O=C(/C=C(\Nc1cccc(OC(F)F)c1)c1ccccc1)c1ccccc1 | . | - | - | . | . | . | .
CN(CCCOC(=O)CC1C=CCC1)C1CN(Cc2cn(Cc3ccccc3Cl)nn2)S(=O)(=O)C1 (stereo not drawn) | . | - | - | . | . | . | .
CC(=O)CCC(=O)NCCc1ccccc1F | - | - | - | - | - | 85 | -
CC(NC(=O)c1ccccc1F)C12CC3CC(CC(C3)C1)C2 (stereo not drawn) | - | - | - | - | - | - | .
O=C1CCC[C@H]2[C@@H](Cc3ccccc3)[C@@H](O)CC[C@]23CCCN13 | . | . | - | . | . | . | .
O=C(NCc1ccccc1Cl)NCc1ccccc1Cl | - | - | - | - | - | - | .
COc1ccc(-c2cc(C(=O)NN=Cc3ccc(-c4ccccc4)cc3)[nH]n2)cc1 | . | - | - | . | . | . | .
CCOC(=O)c1cccc(NC(=O)CN(C)S(=O)(=O)c2ccc(Br)s2)c1 | . | - | - | . | . | . | .
O=C(Nc1ccc(COc2ccccc2)cc1)Oc1ccccc1N1CCOCC1 | - | - | - | - | - | 59 | -
O=c1cc(-c2ccc(O)cc2)oc2ccc3ccccc3c12 | - | - | - | - | . | 78 | 73
Cc1nnc(SCC(=O)Nc2cc(-c3cc(C)c(C)cc3C)nn2-c2ccccc2)s1 | - | - | - | - | - | 58.9 | -
SMILES | Yp Topo-I inh | CCHFV vOTU inh | PrPC surface inh | PfHsp40 yeast | BJeLR viability | PrP 5UTR inh | PrP 5UTR single
Cc1ccc(C2(c3ccccc3)NC(=O)N(CC(=O)NCc3ccccc3)C2=O)cc1C (stereo not drawn) | - | - | - | - | . | 80 | -
CN(C)C=Nc1nc2c(Br)ccc(Br)c2cc1C(=O)NCC(C)(C)C | . | - | - | . | . | . | .
COc1ccc(-c2nsc3c(N4CCCCC4C)ncnc23)cc1 (stereo not drawn) | - | - | - | - | - | 87 | 83
COc1cc(NC(=O)NC2CCCCN(Cc3cccc(Cl)c3)C2=O)cc(OC)c1 (stereo not drawn) | . | - | - | . | . | . | .
O=C(N/N=C/c1ccco1)/C(=C/c1cccc([N+](=O)[O-])c1)NC(=O)c1ccccc1 | - | - | - | - | - | - | .
O=C(CSc1nc2ccccc2c(=O)[nH]1)c1cccs1 | - | - | - | - | - | - | .
CCCC(=Nc1ccccc1)C1=C(O)C(C(=O)OC)C(C)(C)CC1=O (stereo not drawn) | - | - | - | - | - | - | .
O=C1c2ccccc2C(=O)c2c1ccc1c(=O)n(C3CCCCC3)[nH]c21 | - | - | - | - | - | - | .
COC(=O)c1ccc(COc2ccccc2/C=N/Nc2cccc(C(=O)O)c2)cc1 | - | - | - | - | . | 77 | -
O=C(NC(=S)Nc1ccccc1N1CCCCC1)c1ccccc1 | - | - | - | - | - | - | .
O=S1(=O)N[C@H](c2ccccc2)COc2cc(Br)ccc21 | . | - | - | . | . | . | .
Cc1cc2cc(CNC(=O)NC3CCCCC3)ccc2n1C | - | - | - | - | - | - | .
CCCCN1CN2Cc3cc(OC)ccc3C2CS1(=O)=O (stereo not drawn) | . | - | - | . | . | . | .
COc1ccc(-c2noc(CCC(=O)Nc3ccc4c(c3)OCCO4)n2)cc1 | - | - | - | - | - | - | .
CC1(C)CC(=O)N(CC(=O)N2CCN(c3cccc(C(F)(F)F)c3)CC2)c2ccccc2S1(=O)=O | . | - | - | . | . | . | .
C#CCN1C(=O)[C@]2(OC[C@@H]3Cc4ccccc4[C@@H]3C=C2C)c2ccccc21 | . | - | - | . | . | . | .
COc1ccc(-c2noc(CCCC(=O)O)n2)cc1 | - | - | - | - | - | 56 | -
CCn1c(SCC(=O)Nc2ccc(N(C)C)cc2)nnc1-c1cccc(C)c1 | - | - | - | - | - | 64 | -
COc1ccc(Cl)cc1NC(=O)CCn1cnc2ccccc2c1=O | - | - | - | - | - | 70.5 | -
COc1ccc(-[n+]2c(C)cc(/C=C3\Sc4ccccc4N3C)cc2C)cc1 | - | - | - | ? | - | 65.9 | ?
Nc1ccc2c(c1)-c1ccc(F)cc1C2=O | - | - | - | - | . | 81.0 | -
CCOC(=O)[C@@]12CCC3=C1N(CCC3)C(=O)[C@H](CC(=O)NCc1ccc(OC)c(OC)c1)C2 | . | - | - | . | . | . | .
Cc1ccsc1/C=N/Nc1cccc(C(=O)O)c1 | - | - | - | - | . | 72.3 | 67.7
O=C(N/N=C/c1ccncc1)c1sc2ccccc2c1Cl | - | - | - | - | - | - | .
